Measured values published in PubChem BioAssay AID1159580 (chemical genetic matrix, 2015).
In all, about 5,500 compounds went through this assay and about 2,000 (36%) were called active. About 18% were inconclusive and are not listed. Cut-off read from the data, not from the text of the source: active = normalized growth mostly below about 0.91 (no sharp cut-off); inconclusive = no clear call, values can overlap the other calls; inactive = mostly above about 0.92. Some of the results follow.

Assay: chemical genetic growth profiling, strain panel (AID 1159580);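 note: tested at 20 µM; growth read once vehicle control cultures reached saturation at 30 °C; 1 = growth at the plate median or of vehicle wells; lower values mean less growth of the strain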
Settings: S. cerevisiae deletion strains, growth OD
[1] = locus YAL040C, strain CLN3, hits give low values
[2] = locus YDR363W, strain ESC2, hits give low values
[3] = locus YER002W, strain NOP16, hits give low values
[4] = locus YNL175C, strain NOP13, hits give low values
[5] = locus YNL197C, strain WHI3, hits give low values
[6] = locus YNL224C, strain SQS1, hits give low values
[7] = locus YOR083W, strain WHI5 (second series), hits give low values

Measured: normalized growth

N.N.O=C(O)C1(C(=O)O)CCC1.[Pt+2]
inactive: [1] 0.986 | locus YCL061C, strain MRC1 (second series), hits give low values 1 | locus YDR150W, strain NUM1, hits give low values 1 | [2] 0.988 | [3] 1.02 | locus YMR307W, strain GAS1, hits give low values 0.984 | [4] 0.998 | [5] 1.04 | [6] 1 | [7] 0.995 | locus YPL055C, strain LGE1, hits give low values 0.998

NC1(C(=O)O)CCCCC1
inactive: [1] 0.993 | [2] 0.98 | [3] 1.01 | locus YJR075W, strain HOC1, hits give low values 0.992 | locus YMR263W, strain SAP30, hits give low values 0.995 | locus YNL153C, strain GIM3, hits give low values 0.982 | [4] 1.01 | [5] 0.992 | [6] 0.98 | [7] 0.981
